Consider six molecules from ChEMBL document CHEMBL1961873, “Compounds: GSK PKIS; Assays: Nanosyn kinase panel” (2012).

The structures appear in SMILES notation.

In assay [1] the target is Dual specificity protein kinase CLK3 (Homo sapiens) (UniProt P49761). As to conditions: at 1 µM.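 Also: each value is the mean inhibition of CLK3.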
Assay [2] deals with Dual specificity tyrosine-phosphorylation-regulated kinase 1A (Homo sapiens) (UniProt Q13627). Particulars: at 0.1 µM.
Assay [3] has the same target. Particulars: at 1 µM.
In assay [4] the target is Dual specificity tyrosine-phosphorylation-regulated kinase 1B (Homo sapiens) (UniProt Q9Y463). As to conditions: at 0.1 µM.
The target is the same in assay [5]. Particulars: at 1 µM.
Assay [6] concerns the target T1, Dual specificity tyrosine-phosphorylation-regulated kinase 2 (Homo sapiens) (UniProt Q92630).
T1 sequence (whole entry): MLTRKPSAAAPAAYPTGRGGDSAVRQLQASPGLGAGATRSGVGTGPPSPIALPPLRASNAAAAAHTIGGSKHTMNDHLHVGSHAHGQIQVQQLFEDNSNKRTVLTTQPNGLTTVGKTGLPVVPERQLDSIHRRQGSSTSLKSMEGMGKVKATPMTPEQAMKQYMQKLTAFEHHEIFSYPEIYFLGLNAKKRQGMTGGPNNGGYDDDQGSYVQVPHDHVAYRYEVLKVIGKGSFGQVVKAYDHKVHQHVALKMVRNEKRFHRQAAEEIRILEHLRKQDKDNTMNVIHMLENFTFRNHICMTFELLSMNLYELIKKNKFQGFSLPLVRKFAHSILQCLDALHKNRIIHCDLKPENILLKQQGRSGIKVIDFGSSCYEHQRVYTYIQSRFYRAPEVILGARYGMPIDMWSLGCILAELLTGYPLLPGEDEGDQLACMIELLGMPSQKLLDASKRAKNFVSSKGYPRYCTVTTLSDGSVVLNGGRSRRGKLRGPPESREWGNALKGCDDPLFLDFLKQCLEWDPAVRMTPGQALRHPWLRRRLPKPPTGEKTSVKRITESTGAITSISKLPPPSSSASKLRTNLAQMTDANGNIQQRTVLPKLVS
Particulars: at 0.1 µM.

Assay [7] addresses T1, Dual specificity tyrosine-phosphorylation-regulated kinase 2 (Homo sapiens). Particulars: at 1 µM.
Assay [8] concerns the target Glycogen synthase kinase-3 alpha (Homo sapiens) (UniProt P49840). Particulars: at 0.1 µM.
Assay [9] shares this target. As to conditions: at 1 µM.
In assay [10] the target is Glycogen synthase kinase-3 beta (Homo sapiens) (UniProt P49841). As to conditions: at 0.1 µM.
The target is the same in assay [11]. As to conditions: at 1 µM.
Assay [12] addresses Homeodomain-interacting protein kinase 1 (Homo sapiens) (UniProt Q86Z02). As to conditions: at 0.1 µM.
For assay [13] the target is unchanged. Particulars: at 1 µM.
Assay [14] concerns the target T2, Homeodomain-interacting protein kinase 4 (Homo sapiens) (UniProt Q8NE63).
T2 sequence (whole entry): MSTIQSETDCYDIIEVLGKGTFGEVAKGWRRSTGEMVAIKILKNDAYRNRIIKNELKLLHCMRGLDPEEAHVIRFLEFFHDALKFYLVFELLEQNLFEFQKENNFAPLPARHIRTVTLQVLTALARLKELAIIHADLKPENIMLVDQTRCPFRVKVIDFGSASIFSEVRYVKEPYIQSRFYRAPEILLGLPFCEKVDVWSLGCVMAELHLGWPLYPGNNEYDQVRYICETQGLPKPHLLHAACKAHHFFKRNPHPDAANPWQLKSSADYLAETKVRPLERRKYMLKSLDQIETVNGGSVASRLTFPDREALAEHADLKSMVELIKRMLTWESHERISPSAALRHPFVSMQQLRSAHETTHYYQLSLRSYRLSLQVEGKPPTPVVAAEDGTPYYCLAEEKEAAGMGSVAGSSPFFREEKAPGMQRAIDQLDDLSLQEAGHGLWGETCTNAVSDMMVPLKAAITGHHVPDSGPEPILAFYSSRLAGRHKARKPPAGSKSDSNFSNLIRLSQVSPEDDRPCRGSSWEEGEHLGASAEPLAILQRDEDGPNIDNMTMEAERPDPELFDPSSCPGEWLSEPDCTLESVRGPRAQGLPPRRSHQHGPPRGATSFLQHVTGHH
As to conditions: at 0.1 µM.

The target in assay [15] is T2, Homeodomain-interacting protein kinase 4 (Homo sapiens). As to conditions: at 1 µM.
The target of assay [16] is Mitogen-activated protein kinase 9 (Homo sapiens) (UniProt P45984). As to conditions: at 0.1 µM.
The target is the same in assay [17]. Particulars: at 1 µM.
Assay [18] has as its target Mitogen-activated protein kinase 1 (Homo sapiens) (UniProt P28482). Particulars: at 0.1 µM.
Assay [19] has the same target. Particulars: at 1 µM.
Assay [20] has as its target Mitogen-activated protein kinase 3 (Homo sapiens) (UniProt P27361). Particulars: at 0.1 µM.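 Also: each value is a mean inhibition figure.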

Mitogen-activated protein kinase 3 (Homo sapiens), sequence (P27361 whole entry): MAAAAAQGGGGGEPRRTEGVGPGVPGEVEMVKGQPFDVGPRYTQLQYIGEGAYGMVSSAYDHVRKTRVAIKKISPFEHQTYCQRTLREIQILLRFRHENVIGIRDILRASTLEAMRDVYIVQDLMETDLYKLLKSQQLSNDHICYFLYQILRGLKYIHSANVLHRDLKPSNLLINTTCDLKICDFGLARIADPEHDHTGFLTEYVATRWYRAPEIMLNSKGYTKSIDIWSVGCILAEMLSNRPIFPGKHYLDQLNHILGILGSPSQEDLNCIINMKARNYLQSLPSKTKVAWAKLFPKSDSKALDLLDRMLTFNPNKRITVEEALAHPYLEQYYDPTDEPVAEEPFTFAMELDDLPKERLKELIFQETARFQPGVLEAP
Dual specificity tyrosine-phosphorylation-regulated kinase 1B (Homo sapiens), sequence (Q9Y463 whole entry, looked up): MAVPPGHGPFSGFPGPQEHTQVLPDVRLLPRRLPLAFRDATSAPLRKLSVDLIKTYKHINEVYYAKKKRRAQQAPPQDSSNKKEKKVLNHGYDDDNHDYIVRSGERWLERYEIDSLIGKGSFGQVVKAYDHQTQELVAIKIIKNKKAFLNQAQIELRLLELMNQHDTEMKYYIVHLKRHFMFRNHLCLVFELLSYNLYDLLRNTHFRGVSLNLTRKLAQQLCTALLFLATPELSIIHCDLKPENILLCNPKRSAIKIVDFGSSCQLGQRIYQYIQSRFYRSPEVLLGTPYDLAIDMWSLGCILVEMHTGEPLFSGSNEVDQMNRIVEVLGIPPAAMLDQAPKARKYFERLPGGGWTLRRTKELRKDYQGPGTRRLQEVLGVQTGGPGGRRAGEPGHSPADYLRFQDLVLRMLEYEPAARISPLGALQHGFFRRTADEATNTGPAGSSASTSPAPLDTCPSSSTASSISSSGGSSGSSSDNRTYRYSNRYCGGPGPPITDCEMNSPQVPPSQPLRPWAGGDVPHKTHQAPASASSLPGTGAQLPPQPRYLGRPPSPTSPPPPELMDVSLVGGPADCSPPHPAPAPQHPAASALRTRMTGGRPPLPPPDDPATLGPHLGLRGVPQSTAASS
Mitogen-activated protein kinase 1 (Homo sapiens), sequence (P28482 whole entry): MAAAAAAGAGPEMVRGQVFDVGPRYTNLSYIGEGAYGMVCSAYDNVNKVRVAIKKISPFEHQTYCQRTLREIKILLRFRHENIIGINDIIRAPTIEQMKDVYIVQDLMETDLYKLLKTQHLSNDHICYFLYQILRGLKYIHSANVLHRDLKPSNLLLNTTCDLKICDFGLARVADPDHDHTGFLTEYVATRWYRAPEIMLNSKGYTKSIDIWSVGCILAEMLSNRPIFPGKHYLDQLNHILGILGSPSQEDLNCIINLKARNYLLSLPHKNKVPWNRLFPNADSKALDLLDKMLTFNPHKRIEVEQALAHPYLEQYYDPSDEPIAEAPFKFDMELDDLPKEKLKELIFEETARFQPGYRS
Homeodomain-interacting protein kinase 1 (Homo sapiens), sequence (Q86Z02 whole entry, looked up): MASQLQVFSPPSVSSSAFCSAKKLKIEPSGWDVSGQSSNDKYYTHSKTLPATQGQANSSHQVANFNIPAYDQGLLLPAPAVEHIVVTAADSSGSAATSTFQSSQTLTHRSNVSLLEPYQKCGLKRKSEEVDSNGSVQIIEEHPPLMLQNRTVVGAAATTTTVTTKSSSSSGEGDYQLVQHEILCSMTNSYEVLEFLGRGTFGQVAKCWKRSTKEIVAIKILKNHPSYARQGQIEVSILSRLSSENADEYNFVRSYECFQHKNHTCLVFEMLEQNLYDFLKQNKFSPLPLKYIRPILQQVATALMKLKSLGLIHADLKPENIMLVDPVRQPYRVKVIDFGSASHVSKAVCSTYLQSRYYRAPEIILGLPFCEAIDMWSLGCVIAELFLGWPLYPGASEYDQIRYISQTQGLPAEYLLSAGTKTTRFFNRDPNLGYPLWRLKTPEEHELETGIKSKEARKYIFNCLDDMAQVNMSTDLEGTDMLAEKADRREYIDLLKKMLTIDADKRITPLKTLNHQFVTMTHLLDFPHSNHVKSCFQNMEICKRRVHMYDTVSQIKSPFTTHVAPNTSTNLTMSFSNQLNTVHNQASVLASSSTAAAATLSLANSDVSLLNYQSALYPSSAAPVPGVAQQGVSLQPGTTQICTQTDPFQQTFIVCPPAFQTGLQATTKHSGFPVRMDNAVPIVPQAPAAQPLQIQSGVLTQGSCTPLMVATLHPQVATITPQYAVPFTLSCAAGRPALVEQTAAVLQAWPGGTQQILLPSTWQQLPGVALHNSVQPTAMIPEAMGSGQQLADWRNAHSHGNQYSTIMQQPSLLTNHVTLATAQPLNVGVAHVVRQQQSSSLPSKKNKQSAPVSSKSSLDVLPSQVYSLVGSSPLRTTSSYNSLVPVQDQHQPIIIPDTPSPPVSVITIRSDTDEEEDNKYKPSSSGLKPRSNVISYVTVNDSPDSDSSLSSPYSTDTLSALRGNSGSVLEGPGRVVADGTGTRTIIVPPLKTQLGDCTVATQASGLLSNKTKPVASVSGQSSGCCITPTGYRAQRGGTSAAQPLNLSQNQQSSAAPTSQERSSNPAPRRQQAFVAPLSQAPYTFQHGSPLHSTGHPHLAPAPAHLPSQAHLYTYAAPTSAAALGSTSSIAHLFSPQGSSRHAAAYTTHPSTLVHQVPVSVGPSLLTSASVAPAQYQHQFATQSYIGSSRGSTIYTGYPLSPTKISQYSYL
Dual specificity protein kinase CLK3 (Homo sapiens), sequence (P49761 whole entry, looked up): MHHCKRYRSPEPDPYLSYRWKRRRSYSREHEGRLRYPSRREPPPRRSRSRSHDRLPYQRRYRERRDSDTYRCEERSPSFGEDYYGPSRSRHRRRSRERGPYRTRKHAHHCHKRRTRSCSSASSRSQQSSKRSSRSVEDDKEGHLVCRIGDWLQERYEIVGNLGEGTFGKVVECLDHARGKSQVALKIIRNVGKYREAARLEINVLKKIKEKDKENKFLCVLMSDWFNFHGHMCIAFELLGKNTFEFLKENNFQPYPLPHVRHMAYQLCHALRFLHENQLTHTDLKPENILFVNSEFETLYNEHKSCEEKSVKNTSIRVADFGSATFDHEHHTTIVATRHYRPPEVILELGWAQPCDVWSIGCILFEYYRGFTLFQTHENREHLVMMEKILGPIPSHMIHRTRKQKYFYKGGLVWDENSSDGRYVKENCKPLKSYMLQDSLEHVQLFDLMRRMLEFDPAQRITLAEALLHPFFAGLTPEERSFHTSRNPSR
Glycogen synthase kinase-3 alpha (Homo sapiens), sequence (P49840 2-483 limits assumed): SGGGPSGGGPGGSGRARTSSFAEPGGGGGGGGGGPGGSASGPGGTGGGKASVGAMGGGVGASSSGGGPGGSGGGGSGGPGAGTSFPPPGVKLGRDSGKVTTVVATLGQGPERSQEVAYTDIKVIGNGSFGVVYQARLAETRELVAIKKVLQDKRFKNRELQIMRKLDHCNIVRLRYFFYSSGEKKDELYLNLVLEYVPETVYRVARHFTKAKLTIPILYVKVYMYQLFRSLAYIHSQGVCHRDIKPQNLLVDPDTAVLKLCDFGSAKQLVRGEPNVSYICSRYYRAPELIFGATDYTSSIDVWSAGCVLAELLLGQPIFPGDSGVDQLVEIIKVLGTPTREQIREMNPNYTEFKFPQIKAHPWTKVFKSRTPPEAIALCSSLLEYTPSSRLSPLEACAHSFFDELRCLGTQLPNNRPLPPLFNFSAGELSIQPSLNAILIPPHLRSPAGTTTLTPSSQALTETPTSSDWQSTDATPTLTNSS
Glycogen synthase kinase-3 beta (Homo sapiens), sequence (P49841 whole entry, looked up): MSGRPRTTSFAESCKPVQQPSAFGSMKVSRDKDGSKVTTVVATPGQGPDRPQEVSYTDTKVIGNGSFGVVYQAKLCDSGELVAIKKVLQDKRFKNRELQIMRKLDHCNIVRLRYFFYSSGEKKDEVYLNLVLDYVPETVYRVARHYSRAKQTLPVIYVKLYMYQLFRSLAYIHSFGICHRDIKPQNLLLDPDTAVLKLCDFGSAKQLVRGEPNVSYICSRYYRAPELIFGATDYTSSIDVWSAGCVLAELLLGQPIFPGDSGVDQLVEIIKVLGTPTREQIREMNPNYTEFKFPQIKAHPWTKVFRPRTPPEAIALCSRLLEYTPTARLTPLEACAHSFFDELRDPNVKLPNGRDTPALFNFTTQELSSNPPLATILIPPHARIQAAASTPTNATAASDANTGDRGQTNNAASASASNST
Mitogen-activated protein kinase 9 (Homo sapiens), sequence (P45984 whole entry, looked up): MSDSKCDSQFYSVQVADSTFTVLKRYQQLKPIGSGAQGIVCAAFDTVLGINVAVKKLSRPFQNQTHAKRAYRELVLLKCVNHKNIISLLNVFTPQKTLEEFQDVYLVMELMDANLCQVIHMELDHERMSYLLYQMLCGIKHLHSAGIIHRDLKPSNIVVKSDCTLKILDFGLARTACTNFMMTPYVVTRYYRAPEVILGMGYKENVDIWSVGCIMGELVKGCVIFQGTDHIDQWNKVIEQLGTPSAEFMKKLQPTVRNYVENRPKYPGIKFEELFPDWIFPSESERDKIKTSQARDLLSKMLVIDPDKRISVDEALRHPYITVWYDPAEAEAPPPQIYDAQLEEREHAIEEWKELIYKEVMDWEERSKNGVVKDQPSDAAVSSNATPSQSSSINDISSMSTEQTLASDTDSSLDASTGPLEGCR

For `COc1cc2c(cc1Nc1nc(Nc3cccc(F)c3C(N)=O)c3cc[nH]c3n1)N(C(=O)CN1CCN(C(C)C)CC1)CC2`, the inhibition in assay [1] was determined as 1.39%; in assay [2], 1.82%; in assay [3], 10.2%; in [4], 3.8%; in assay [5], 9.06%; in assay [6], 2.66%. In addition, the inhibition in assay [7] came out at 5.93%; in [8], 1.62%; in [9], 2.06%; in assay [10] it was 0.46%; in assay [11], 3.89%; in assay [12], 0.07%. Besides, the inhibition in assay [13] was found to be 21.8%; in assay [14], 3.33%; in [15], 15.4%; in [16], 3.04%; in assay [17], 18.2%; in [18] it was 2.66%. For the same molecule, the inhibition came out at 7.45% in assay [19] and 2.64% in [20].
Turning to `NC(=O)c1ccc2c(-c3ccnc(NCCCO)n3)c(-c3ccc(F)cc3)nn2c1`, the inhibition in [1] stood at 2.71%; in assay [2], 7.25%; in assay [3], 8.12%; in assay [4] it was 5.14%; in [5], 5.25%; in assay [6], 3.28%. In addition, the inhibition is 5.26% in [7]; 3.74% in assay [8]; 19.6% in assay [9]; 7.03% in [10]; 41.3% in assay [11]; 1.65% in assay [12]. Further, the inhibition in [13] amounted to 4.85%; in assay [14] it was 5.71%; in assay [15], 7.94%; in assay [16], 38%; in assay [17], 82.2%; in [18], 1.98%. Further, the inhibition in [19] is 14.9%; in assay [20], 4.06%.
For the molecule `CCCNc1cccc(-n2ncc3c(N/N=C/c4ccncc4)ncnc32)c1`, the inhibition was 9.87% in assay [1]; 1.44% in assay [2]; 20.6% in [3]; 0.57% in assay [4]; 9.45% in assay [5]; 2.85% in assay [6]. Also, the inhibition in assay [7] stood at 14.2%; in assay [8] it was 31.9%; in assay [9], 71.8%; in [10], 24%; in assay [11] it was 68.7%; in [12] it was 2.78%. The inhibition in [13] is 13.5%; in assay [14], 4.71%; in assay [15] it was 27.7%; in assay [16], -0.25%; in assay [17], 6.14%; in assay [18], 1.61%. Further, the inhibition in assay [19] stood at 1.54%; in assay [20], 1.28%.
As to `CNC(=O)c1ncccc1Nc1nc(Nc2cc3c(cc2OC)CCCN3C(=O)CN(C)C)nc2[nH]ccc12`, the inhibition in assay [1] was found to be 4.34%; in assay [2], 3.21%; in [3], 12.5%; in assay [4] it was 0.36%; in assay [5], 8.48%; in [6], 3.42%. Further, the inhibition turned out to be 8.03% in [7]; 7.2% in assay [8]; 15.6% in assay [9]; 6.12% in assay [10]; 14.6% in [11]; 3.08% in [12]. For the same molecule, the inhibition in assay [13] turned out to be 22.2%; in [14], 3.67%; in assay [15] it was 13.5%; in [16] it was 3.07%; in assay [17] it was 9.19%; in assay [18] it was 3.01%. Further, the values for the inhibition in [19] and in assay [20] were 6.21% and 2.44%, respectively.
With `COc1ccc(-c2nn3ncccc3c2-c2ccnc(Nc3ccc(F)c(F)c3)n2)cc1`, the inhibition is 3.23% in assay [1]; 2.77% in [2]; 4.84% in [3]; -0.82% in assay [4]; 1.01% in [5]; 2.83% in [6]. Moreover, the inhibition came to 3.6% in assay [7]; 3.2% in assay [8]; 4.32% in [9]; 3.16% in assay [10]; 5% in assay [11]; 3.8% in [12]. Besides, the inhibition came out at 4.38% in assay [13]; 1.49% in [14]; 1.58% in assay [15]; 7.25% in assay [16]; 23.9% in [17]; 4.91% in assay [18]. In addition, the inhibition in assay [19] worked out at 5.09%; in assay [20], 3.11%.
In the case of `CCS(=O)(=O)c1ccc(OC)c(Nc2ncc(-c3cccc(C(C)=O)c3)o2)c1`, the inhibition in assay [1] worked out at 5.96%; in assay [2] it was 6.12%; in assay [3] it was 35.4%; in [4], 4.09%; in [5], 33.2%; in assay [6] it was 2.2%. Further, the inhibition in [7] came out at 5.6%; in assay [8] it was 3.75%; in [9], 11.3%; in [10], 4.38%; in assay [11], 12.4%; in assay [12], 5.49%. The inhibition was 23% in assay [13]; 5.03% in assay [14]; 27.3% in assay [15]; -1.02% in assay [16]; 1.43% in [17]; 4.9% in assay [18]. In addition, the figures for the inhibition in assay [19] and in assay [20] were 3.99% and 2.3%, respectively.

A word on the inhibition: it is the drop in the measured response relative to a control, in per cent.
